# Results as given in article PMC5540273 (PLoS ONE, 2017).
# Experiments:
# Conditions in all cases: concentration: 1 μM, replicates: in singlicate; n = 1
# SRPK2 = system: SRPK2
# SRPK3 = system: SRPK3
# STK16 = system: STK16
# STK33 = system: STK33
# STK35 = system: STK35
# STK36 = system: STK36
# STK39 = system: STK39
# SYK = system: SYK
# SgK110 = system: SgK110
# TAK1 = system: T1, TAK1
# T1 construct: gene MAP3K7
# 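Note: KINOMEscan kinase panel screen.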
SMILES,%Inh (SRPK2),%Inh (SRPK3),%Inh (STK16),%Inh (STK33),%Inh (STK35),%Inh (STK36),%Inh (STK39),%Inh (SYK),%Inh (SgK110),%Inh (TAK1)
CC(=O)c1c(C)c2cnc(Nc3ccn(C)n3)nc2n(C2CCCC2)c1=O,0%,0%,55%,0%,5%,0%,0%,0%,0%,11%
Cc1ccc(NC(=O)c2ccc(Cl)cc2)cc1-c1ccc(C(=O)Nc2ccncc2)cc1 [GSK1398467],0%,0%,7%,0%,0%,0%,6%,3%,0%,0%
COc1cccc(NC(=O)Nc2ccc(C)c(-c3ccc(C(=O)Nc4ccncc4)cc3)c2)c1 [GSK1398474],0%,27%,11%,0%,0%,51%,33%,40%,0%,0%
Cn1cncc1C(=O)NC1CCN(c2ccnc(Nc3ccc(F)cc3)n2)C1 (centres unmarked) [GSK1379717],0%,0%,17%,0%,0%,0%,0%,5%,6%,0%
CNC(=O)c1ccc(C)c(-n2c(C)cc(OCc3ccc(F)cc3F)c(Br)c2=O)c1,0%,6%,3%,0%,0%,1%,0%,14%,0%,12%
c1ccc(-c2ccnc3[nH]ccc23)cc1 [SB-693578],7%,0%,44%,0%,32%,0%,33%,0%,0%,11%
Cc1ccccc1-c1cc(-c2c[nH]nc2-c2ccccn2)ccn1 [GW680061],3%,4%,0%,0%,0%,0%,10%,36%,0%,0%
CS(=O)(=O)Cc1ccc(Nc2nccc(-c3c(-c4cccc(NC(=O)C5CCCCC5)c4)nn4ncccc34)n2)cc1 [GSK350559],0%,0%,12%,4%,9%,81%,37%,4%,0%,2%
COc1ccc(CSc2nnc(-c3ccc4nccn4c3)o2)cc1C(F)(F)F,0%,16%,3%,2%,16%,10%,0%,0%,0%,33%
CC(=O)c1c(C)c2cnc(Nc3ccc(N4CCNCC4)cn3)nc2n(C2CCCC2)c1=O,0%,0%,0%,0%,8%,0%,0%,0%,0%,28%
COc1ccc(CSc2nnc(-c3ccc4c(c3)CCO4)o2)cc1,0%,0%,5%,0%,0%,0%,0%,0%,26%,0%
COc1cccc(C2=C(Nc3cc(Cl)c(O)c(Cl)c3)C(=O)NC2=O)c1 [SB-390767],5%,24%,11%,0%,0%,0%,0%,0%,0%,0%
CC[C@@H]1CO[C@H](C(=O)Nc2ccccc2)CN1c1cc(-c2ccc3c(N)n[nH]c3c2)nc(NC)n1 [GSK2376236],0%,0%,21%,2%,0%,0%,0%,0%,0%,6%
O=C(Nc1n[nH]c2nc(-c3cccs3)c(Br)cc12)C1CC1 [SB-735297],0%,8%,0%,0%,0%,12%,7%,10%,0%,6%
COc1ccc(Nc2nccc(N3CCC(NC(=O)c4cc5ccccc5s4)C3)n2)cc1 (centres unmarked) [GSK1379738],0%,0%,19%,0%,0%,0%,0%,13%,0%,0%
NS(=O)(=O)c1cccc(N/C=C2\C(=O)Nc3ccc(S(=O)(=O)Cc4c(Cl)cccc4Cl)cc32)c1 [GSK398099],0%,0%,19%,0%,0%,0%,0%,0%,0%,0%
CCc1ccc(-c2ccc3c(c2)-c2n[nH]cc2S(=O)(=O)N3C)cc1,14%,0%,0%,0%,15%,0%,0%,19%,0%,0%
COc1ccc(Nc2nccc(N3CCC(NC(=O)C(C)c4ccc(Cl)cc4)CC3)n2)cc1 (centres unmarked) [GSK1379812],0%,8%,10%,0%,0%,18%,38%,32%,27%,0%
O=c1cc(N2CCOCC2)nc2n(Cc3ccccc3F)ccn12 [GSK2297428],0%,0%,0%,0%,0%,0%,0%,21%,0%,0%
CCCCc1nn2ncccc2c1-c1ccnc(NC2CC2)n1 [GW684374],0%,0%,20%,0%,0%,0%,0%,0%,0%,0%
COc1ccc(CSc2nnc(-c3ccc4ncsc4c3)o2)cc1C(F)(F)F,0%,0%,15%,0%,0%,0%,0%,0%,25%,0%

SMILES,%Inh (SRPK2),%Inh (SRPK3),%Inh (STK16),%Inh (STK33),%Inh (STK35),%Inh (STK36),%Inh (STK39),%Inh (SYK),%Inh (SgK110),%Inh (TAK1)
COc1ccc(Nc2nccc(N3CCC(NC(=O)C(C)c4ccc(Cl)cc4)C3)n2)cc1 (centres unmarked) [GSK1379735],0%,34%,0%,0%,7%,1%,13%,25%,0%,0%
CCn1c(-c2ccccc2)nc2cnccc21 [SB-733416],0%,5%,0%,0%,7%,0%,8%,17%,0%,0%
FC(F)(F)c1ccccc1-c1cc(-c2c[nH]nc2-c2ccccn2)ccn1 [GW679396],0%,0%,20%,0%,0%,29%,7%,25%,0%,4%
O=C(Nc1n[nH]c2nc(-c3ccco3)c(Br)cc12)C1CCN(Cc2ccccc2)C1.O=C(O)[C@H](O)[C@@H](O)C(=O)O (centres unmarked) [SB-742034],0%,0%,57%,23%,0%,29%,1%,0%,37%,22%
COc1ccc(Nc2nccc(-c3ccc(NC(=O)c4cc5cc(F)ccc5[nH]4)cc3)n2)cc1 [GSK1229496],14%,7%,2%,0%,0%,0%,0%,8%,0%,0%
Cc1ccc(NC(=O)Nc2ccc(Cl)c(C(F)(F)F)c2)cc1-c1ccc(C(=O)Nc2ccncc2)cc1 [GSK1398470],0%,23%,0%,6%,8%,37%,0%,13%,0%,0%
CSc1ccc(-c2nc3n(c2-c2ccncc2)CCC3)cc1 [SKF-105561],25%,0%,4%,11%,3%,16%,0%,18%,0%,0%
Cc1nccc(-c2c(-c3ccc(F)cc3)ncn2CCCN2CCOCC2)n1.Cl [SB-282975],0%,0%,0%,14%,0%,10%,28%,28%,26%,26%
CC(=O)c1cccc(NC(=O)NC2CCN(c3ccnc(Nc4ccc(F)cc4)n3)C2)c1 (centres unmarked) [GSK1379710],28%,0%,1%,6%,1%,0%,25%,29%,0%,0%
CS(=O)(=O)CCNCc1nc(-c2ccc3ncnc(Nc4ccc(OCc5ccccc5)c(Cl)c4)c3c2)cs1.Cl [GW582764],36%,0%,0%,0%,0%,0%,4%,20%,0%,0%
CCn1c(-c2c(N)noc2C)nc2cnccc21 [SB-737856],0%,2%,0%,0%,0%,0%,6%,1%,0%,0%
Cc1ccc(-c2nc(Nc3ccncc3)c3ccccc3n2)s1 [GSK189015],0%,18%,12%,12%,18%,0%,15%,5%,0%,0%
COc1ccc2cc(-c3nc(-c4ccccc4C(C)C)[nH]c3-c3ccncc3)ccc2c1 [SB-660566],0%,0%,9%,0%,38%,41%,31%,10%,0%,0%
Fc1ccc(-c2nc3n(c2-c2ccncc2)CCS3)cc1 [GI98581],0%,0%,0%,1%,0%,7%,0%,28%,0%,0%
Fc1ccc(-c2nn3cccc(F)c3c2-c2ccncc2)cc1 [GW475620],0%,16%,0%,5%,0%,28%,1%,14%,0%,0%
Cn1cncc1-c1cc2c(Nc3ccc(OCc4ccccc4)cc3)ncnc2cn1 [GW281179],0%,0%,4%,0%,0%,0%,12%,27%,0%,0%
O=c1cc(N2CCOCC2)nc2n(Cc3cccc(Cl)c3Cl)c3ccccc3n12 [GSK2299009],0%,15%,31%,18%,14%,0%,0%,50%,0%,0%
CNc1cc(-c2ccc3c(N)n[nH]c3c2)nc(N)n1 [GSK2224810],1%,0%,19%,0%,6%,0%,0%,7%,0%,26%
Cc1cnc(N)c(/C=C/c2cncc(C(=O)NCCc3ccc(Cl)cc3Cl)c2)c1.Cl [GSK190937],34%,0%,1%,5%,0%,28%,2%,22%,9%,0%
O=C(Nc1n[nH]c2cc(-c3ccsc3)ccc12)C1CC1 [SB-732932],0%,75%,23%,0%,0%,2%,0%,13%,0%,7%
